Laboratory results published in PubChem BioAssay AID1224853 (National Center for Advancing Translational Sciences (NCATS), 2016).
Inconclusive results are not listed. The source made the active and inactive calls. Calls follow the shape of the dose curve; as a rule, active = well fitted inhibition curve with a large enough effect; inconclusive = small, poorly fitted or top-dose-only effect; inactive = no such curve, though single readings can be large or run the other way.

Assay: Confirmation assay for measurement of the activity of small molecule inhibitors on Zika virus induced Caspase-3 activity in human astrocytoma cells
Details: SNB-19 ZIKV-induced caspase-3/7, luminescence, 6 h; series mostly up to 46.1 µM
From the text: National Center for Advancing Translational Sciences [NCATS] Johns Hopkins University School of Medicine Florida State University Assay Overview: Increase in the Caspase-3 activity indicates an activation of apoptosis cell death pathway caused by Zika virus infection in certain types of neuronal cells including human neural progenitor cells (hNPCs), astrocytes, and astrocytoma cell line (SNB-19). This cell-based caspase-3 activity assay measures the increased caspase-3 activity in the astrocytoma cell line (SNB-19) after a 6-hour Zika virus infection with a luminescence readout. A decrease in the luminescence signal in this assay by small molecule treatment indicates an inhibitory effect of that small molecule on the Zika virus induced caspase-3 activity that may correlate with its effect on reduction of Zika virus caused cell death.
Assay Protocol Summary: The medium for SNB-19 cells is composed of RPMI 1640 (ATCC, Cat.# 30-2001), 10% fetal bovine serum (FBS) (GE healthcare Life Sciences, Cat.# SH30071.03), and 1% Pen/Strep (Gibco, Cat.# 15140-122). A Caspase-Glo 3/7 assay kit (catalog number G8092; Promega, Madison, WI) was used to detect caspase-3 activity induced by Zika virus infection in human cells. The reagent mixture was reconstituted as described in the protocol from the manufacturer. Polystyrene tissue culture treated and PDL coated white plates were obtained from Greiner Bio-One (Monroe, NC). Cells were seeded in 384- or 1536-well assay plates and cultured at 37 C with 5% CO2 for 16 to 20 hours. The typical cell seeding density in the 1536-well plate assay is 250 cells/well in 3ul medium for SNB-19 cells in tissue culture treated plates. Compounds were added to cells and incubated for one hour before addition of ZIKV solution to cells (2 FFU/cell). After incubation at 37 C with 5% CO2 for 6 hours, the reagent mixture of Caspase-Glo 3/7 assay kit was added to each well, followed by incubation at room temperature for 30 minutes. The luminescence intensity of the assay plates was measured using a ViewLux plate reader (PerkinElmer). Data were normalized by using the cell-containing wells without ZIKV as a negative control (0% induction of caspase 3/7 activity) and wells containing ZIKV infected cells (Caspase-3 activity induced) as a positive control (100% induction of caspase 3 activity). The percentage inhibitions of the increased Caspase-3 activity by small molecule inhibitors were then calculated.

Potency, active:
O=C1C(Cl)=C(NCCN2CCOCC2)C(=O)c2ncccc21 5.48 µM
CCCS(=O)c1ccc2nc(NC(=O)OC)[nH]c2c1 (stereo not given) 21.8 µM
COc1ccc(-c2cc(=S)ss2)cc1 15.5 µM
Cc1ccc2c(n1)Oc1ccc(C(C)C(=O)OCC(=O)N(C)C)cc1C2 (stereo not given) 10.9 µM
CN(C)c1ccc(/C=C2\C(=O)Nc3ccccc32)cc1 10.9 µM
Nc1ccc2c(c1)CN1C(=O)c3ccccc3C1=N2 3.37 µM
O=C(Nc1ccc(OC(F)(F)F)cc1)c1sccc1NCc1ccnc2ccccc12 6.9 µM
COc1ccc(-c2coc3cc(O)ccc3c2=O)cc1 15.5 µM
Cc1ccc(O)c(N=Nc2ccccc2)n1 5.48 µM
COCCn1c2c([n+](Cc3cnccn3)c1C)C(=O)c1ccccc1C2=O 4.89 µM
Oc1ccc(/C=C/c2cc(O)cc(O)c2)cc1 13.8 µM
O=c1c2ccccc2nc2n1CCc1c-2[nH]c2ccccc12 4.89 µM
COc1cccc(-c2ccc(NC(=O)C3=C(C(=O)O)CCC3)c(F)c2)c1 3.46 µM
CC(C)(C)COc1ccc(-n2cc(C(=O)O)cn2)cc1C#N 25.1 µM
C/C(=N\O)c1ccc(OCC(=O)N2CCCCC2)cc1 8.69 µM
CN1CC(=O)N/C1=N/C(=O)Nc1cccc(Cl)c1 6.9 µM
CN(C)CCCSc1ccccc1NC(=O)/C=C/c1ccccc1 8.69 µM
COc1cc2nc(N3CCN(C(=O)C4CCCO4)CC3)nc(N)c2cc1OC (stereo not given) 17.3 µM
O=C(Nc1ncc([N+](=O)[O-])s1)c1cccs1 1.73 µM
O=C(C=CC=Cc1ccc2c(c1)OCO2)N1CCCCC1 19.5 µM
Cc1cccc(/C=C/c2ccccc2)n1 12.3 µM

Potency, inactive:
CCN1/C(=C/C=C/c2sc3ccccc3[n+]2CC)Sc2ccccc21
CN(C)c1ccc2cc(C(=O)N[C@@H](CCCN=C(N)CCl)C(=O)NCc3ccccc3)ccc2c1
CC(C)OC(=O)CCCC=CC[C@@H]1[C@H](C=C[C@@H](O)COc2cccc(C(F)(F)F)c2)[C@H](O)C[C@@H]1O
CN(C)c1ccc(N=NS(=O)(=O)O)cc1
CN(C)c1cc(NC(=O)CNC(C)(C)C)c(O)c2c1C[C@@H]1C[C@H]3[C@H](N(C)C)C(=O)C(C(N)=O)=C(O)[C@@]3(O)C(=O)C1=C2O
Nc1ncnc2c1ncn2[C@@H]1O[C@@H](CO)[C@H](O)[C@H]1O
Cc1ccc(C(=O)c2ccc(CC(=O)O)n2C)cc1
CO[C@H]1C(=O)[C@]2(C)[C@@H](OC)C[C@H]3OC[C@@]3(OC(C)=O)[C@H]2[C@H](OC(=O)c2ccccc2)[C@]2(O)C[C@H](OC(=O)[C@H](O)[C@@H](NC(=O)OC(C)(C)C)c3ccccc3)C(C)=C1C2(C)C
O=C(CS)Nc1ccccc1
CCCC(=O)OC[C@@H](OC(=O)CCC)[C@@H](OC(=O)CCC)[C@H](Cn1c2nc(=O)[nH]c(=O)c-2nc2cc(C)c(C)cc21)OC(=O)CCC
CCCCCCOc1ccccc1C(N)=O
Nc1ccc(O)c(C(=O)O)c1
CC(=NNC(=S)N1CCC1)c1ccccn1
COc1cc(NC(C)CCCN)c2ncccc2c1 (stereo not given)
COc1ccnc2c1CCCCC2S(=O)c1nc2ccccc2[nH]1 (stereo not given)
CCC(C)SSc1ncc[nH]1 (stereo not given)
NC1CCC(Nc2nc(Nc3ccc(C(=O)N4CCCCC4)cc3)c3ncn(-c4cccc(F)c4)c3n2)CC1 (stereo not given)
CC1=C(CO)C(=O)O[C@@H]([C@@H](C)[C@H]2CC[C@H]3[C@@H]4C[C@H]5O[C@]56[C@@H](O)C=CC(=O)[C@]6(C)[C@@H]4CC[C@]23C)C1
O=S(=O)(O)CCSSCCS(=O)(=O)O
